According to PubChem BioAssay (NCATS):
Inconclusive results are not listed. Activity calls are given as the source filed them. Calls follow the shape of the dose curve; as a rule, active = well fitted cell-killing curve with a large enough effect; inconclusive = small, poorly fitted or top-dose-only effect, or effect the other way; inactive = no such curve, though single readings can be large or run the other way.
Potency is read from the fitted curve at half-maximal effect.

Test: Quantitative High-Throughput drug screen in 47 multiple myeloma cell lines against the NCATS MIPE library collection: UTMC2_PLB cell viability assay (AID 1919868); also: nearly all actives have a fitted effect of over 55% in size
Conditions: CellTiter-Glo ATP luminescence, 48 h; series mostly up to 45.8 µM
Description: PI: Beverly A. Mock Ph.D.
Laboratory of Cancer Biology and Genetics,
Center for Cancer Research, National Cancer Institute,
National Institute of Health, Bethesda, Maryland
Drug resistance and disease progression are common in multiple myeloma (MM) patients, underscoring the need for new therapeutic combinations. […] We hypothesized that effective combinations would reduce MYC expression and enhance p16 activity. […] These preclinical data identify potentially useful drug combinations for evaluation in drug-resistant MM and reveal potential mechanisms of combined drug sensitivity.
Described herein is the primary MIPE qHTS used to cherrypick compounds. Validated compounds were then further tested for potential synergistic activiy.
[1] Peat TJ, Gaikwad SM, Dubois W, Gyabaah-Kessie N, Zhang S, Gorjifard S, Phyo Z, Andres M, Hughitt VK, Simpson RM, Miller MA, Girvin AT, Taylor A, Williams D, D'Antonio N, Zhang Y, Rajagopalan A, Flietner E, Wilson K, Zhang X, Shinn P, Klumpp-Thomas C, McKnight C, Itkin Z, Chen L, Kazandijian D, Zhang J, Michalowski AM, Simmons JK, Keats J, Thomas CJ, Mock BA. Drug combinations identified by high-throughput screening promote cell cycle transition and upregulate Smad pathways in myeloma. Cancer Lett. 2023 Aug 1;568:216284. doi: 10.1016/j.canlet.2023.216284. Epub 2023 Jun 24. PMID: 37356470; PMCID: PMC10408729.
SEQUENCE No. (e.g., 1, 2, 3, etc.); […] (e.g., Cells, Incubation, Reagent, etc.); VALUE and DESCRIPTION.
1; Cells; 5 uL; white, solid bottom 1536-well Greiner assay plate.
2; Compounds; 23 nL; Kalypsis pin tool (Wako USA) equipped with a 1536-well pin head to transfer to the assay plates.
3; Incubation; 48 hours; 37C incubation.
4; Reagent;5uL; CellTiter Glo (Promega).
5; Detector; 425V; Luminescence; Viewlux PerkinElmer.
NOTES (numbers refer to Sequence numbers above)
1. The cell-based screening methods employed in this study were like those previously published. Briefly, the corresponding myeloma cell lines were screened in 1,536-well plates with 500 cells, 5-uL per well for inhibition of cell viability (assessed by measuring ATP levels with CellTiterGlo).
2. NCATS MIPE 4.0 library of approved and investigational drugs were added using the Kalypsis pin tool. Wells treated with DMSO only for 100% viability and media only for 0% viability were used as controls.
3. The assay plates were covered and incubated for 48 hours in a 37C, 5% CO2 incubator with controlled humidity.
4. After 48 hours, CellTilter-GloTM luminescent substrate mix (Promega) reagent was added to the assay plate and plates we incubated for 5 min at room temperature.
5. Signal was measured as median relative luminescence units on a ViewLux (PerkinElmer) multiplate reader.
[1] Heske CM, Davis MI, Baumgart JT, Wilson K, Gormally MV, Chen L, Zhang X, Ceribelli M, Duveau DY, Guha R, Ferrer M, Arnaldez FI, Ji J, Tran HL, Zhang Y, Mendoza A, Helman LJ, Thomas CJ. Matrix Screen Identifies Synergistic Combination of PARP Inhibitors and Nicotinamide Phosphoribosyltransferase (NAMPT) Inhibitors in Ewing Sarcoma. Clin Cancer Res. 2017 Dec 1;23(23):7301-7311. doi: 10.1158/1078-0432.CCR-17-1121. Epub 2017 Sep 12. PMID: 28899971; PMCID: PMC6636827.
For `CN(C)C(=O)[C@H](O)[C@H](Cc1ccccc1)NC(=O)c1cc2cc(Cl)ccc2[nH]1`, the Potency was 3.32 µM (active). With `CN(C)CCc1c[nH]c2ccc(Cn3cncn3)cc12` the Potency was “inactive”. With `Cc1cc2c(s1)Nc1ccccc1N=C2N1CCN(C)CC1` the Potency was “inactive”. With `O=c1oc2cc(O)ccc2s1` the Potency was “inactive”. For `COc1ccccc1N1CCN(CCN(C(=O)C2CCCCC2)c2ccccn2)CC1`, the Potency was “inactive”. In the case of `Oc1ccc(OCc2ccccc2)cc1`, the Potency was “inactive”. For `CN(C)CCCC1(c2ccc(F)cc2)OCc2cc(C#N)ccc21` (stereo not given), the Potency was “inactive”. For `C[Se]CCC(N)C(=O)O` (stereo not given), the Potency was “inactive”. In the case of `O=C(O)c1cccnc1Nc1cccc(C(F)(F)F)c1`, the Potency was “inactive”. In the case of `NC(=NCc1ccccc1)NC(=O)c1nc(Cl)c(N)nc1N`, the Potency was “inactive”. With `CN(C)c1ccc2nc3ccc(=[N+](C)C)cc-3sc2c1` the Potency was 1.48 µM (active). With `COc1ccc2cc([C@H](C)C(=O)O)ccc2c1` the Potency was 23.5 µM (active). For `Cc1ncc([N+](=O)[O-])n1CC(C)O` (stereo not given), the Potency was 18.7 µM (active). In the case of `CC(=O)N1CCN(c2ccc(OC[C@H]3CO[C@](Cn4ccnc4)(c4ccc(Cl)cc4Cl)O3)cc2)CC1`, the Potency was “inactive”. For `CCCOc1ccc2nc(NC(=O)OC)[nH]c2c1`, the Potency was 0.0209 µM (active). For `S=c1nc[nH]c2nc[nH]c12`, the Potency was 14.8 µM (active). With `CC(C)C[C@H](NC(=O)[C@H](Cc1ccccc1)NC(=O)c1cnccn1)B(O)O` the Potency was 0.148 µM (active). For `Cc1c(C(=O)NN2CCCCC2)nn(-c2ccc(Cl)cc2Cl)c1-c1ccc(Cl)cc1`, the Potency was 20.9 µM (active). For `Clc1ccc2c(N3CCN(CCCN4CCN(c5ccnc6cc(Cl)ccc56)CC4)CC3)ccnc2c1`, the Potency was “inactive”. For `CCN(CC)CCOc1ccc(Cc2ccccc2)cc1`, the Potency was “inactive”. For `CN(c1nccc(=O)[nH]1)C1CCN(c2nc3ccccc3n2Cc2ccc(F)cc2)CC1`, the Potency was 16.6 µM (active). With `Cc1cccc(CN2CCN(C(c3ccccc3)c3ccc(Cl)cc3)CC2)c1` (stereo not given) the Potency was 20.9 µM (active). In the case of `CC[C@]1(O)C[C@H]2CN(CCc3c([nH]c4ccccc34)[C@@](C(=O)OC)(c3cc4c(cc3OC)N(C=O)[C@H]3[C@@](O)(C(=O)OC)[C@H](OC(C)=O)[C@]5(CC)C=CCN6CC[C@]43[C@@H]65)C2)C1`, the Potency was 0.0093 µM (active). In the case of `Nc1nc(Cl)nc2c1ncn2[C@H]1C[C@H](O)[C@@H](CO)O1`, the Potency was 2.35 µM (active). In the case of `C[C@@H](N)C1CCC(C(=O)Nc2ccncc2)CC1` (stereo not given in full), the Potency was 6.62 µM (active). For `COc1cc(Nc2c(C#N)cnc3cc(OCCCN4CCN(C)CC4)c(OC)cc23)c(Cl)cc1Cl`, the Potency was 0.526 µM (active). With `CC(=O)NC[C@H]1CN(c2ccc(N3CCOCC3)c(F)c2)C(=O)O1` the Potency was “inactive”. With `O=C1NC(=O)C(c2ccccc2[N+](=O)[O-])=C1Nc1ccc(O)c(Cl)c1` the Potency was “inactive”. In the case of `Clc1ccc(C(Cn2ccnc2)OCc2ccc(Sc3ccccc3)cc2)c(Cl)c1` (stereo not given), the Potency was 33.2 µM (active). With `CCC[C@@H]1C[C@@H](C(=O)N[C@@H]([C@H]2O[C@H](SC)[C@H](O)[C@@H](O)[C@H]2O)[C@@H](C)O)N(C)C1` the Potency was 0.0166 µM (active). With `Cc1nc(-c2ccc(OCC(C)C)c(C#N)c2)sc1C(=O)O` the Potency was “inactive”. With `N=C(N=C(N)N)N1CCOCC1` the Potency was “inactive”. For `COC1=C(OC)C(=O)C(CCCCCCCCCCO)=C(C)C1=O`, the Potency was 26.4 µM (active). For `Cc1cc(O)c2c(c1)C(=O)c1cc(O)cc(O)c1C2=O`, the Potency was “inactive”. In the case of `O=Nc1c(-c2c(O)[nH]c3cc(Br)ccc23)[nH]c2ccccc12`, the Potency was 8.33 µM (active). For `O=C(NOCC1CC1)c1ccc(F)c(F)c1Nc1ccc(I)cc1Cl`, the Potency was 13.2 µM (active). With `CCN(CC)CCOc1ccc(Nc2ncc3cc(-c4c(Cl)cccc4Cl)c(=O)n(C)c3n2)cc1` the Potency was 0.132 µM (active). In the case of `COc1cc2c(N3CCN(C(=O)Nc4ccc(OC(C)C)cc4)CC3)ncnc2cc1OCCCN1CCCCC1`, the Potency was 4.18 µM (active). For `O=C(O)c1cn(-c2ccc(F)cc2)c2cc(N3CCNCC3)c(F)cc2c1=O`, the Potency was “inactive”. In the case of `Nc1ccc(S(N)(=O)=O)cc1`, the Potency was “inactive”.
